MBD2 inh: blocks human MBD2 binding to methylated DNA; Q9UBB5; inhibition, % at 4.4 µM; hit rate 0.31% among 370,000; TR-FRET, MBD2 binding to methylated oligonucleotide; in the data active means inhibition above about 13%
TCR-CD3 inh: human TCR-CD3 binding inhibition; TAMRA-labeled TCR probe fluorescence, biochemical; inhibition, % at 9.4 µM; hit rate 0.37% among 360,000; AID 651800; in the data active means inhibition above about 19%;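 further: recombinant mutant TCR 2C K166C tagged with TAMRA read by polarization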
UHRF1 binding: human UHRF1 methylated DNA binding inhibitors; Q96T88; UHRF1 binding to methylated oligo, TR-FRET; inhibition, % at 4.4 µM; hit rate 0.75% among 370,000;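 further: UHRF1 SRA domain binding a hemimethylated CpG hairpin DNA probe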
LEDGF integ inh: blocks HIV-1 LEDGF/p75-dependent DNA integration. TR-FRET IN-LEDGF/p75 DNA integration, Eu/Cy5. hit rate 0.64% among 370,000. inhibition, % at 3.7 µM;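 active means inhibition above the screen-wide mean plus 3 SD, cut at about 13% in these data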;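 further: signal is the Cy5 over europium emission ratio at 671 and 618 nm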
Rin1-Abl PPI inh: human Rin1-Abl interaction inhibition; inhibition, % at 7.35 µM; hit rate 0.4% among 360,000; AID 588664; TR-FRET Rin1/Abl binding, biochemical; P00519+Q13671; in the data active means inhibition above about 5%, passing the limit was not always enough
UHRF1 ctr MBD2: UHRF1 methyl-oligo binding inhibition as MBD2 counter-screen. shares compounds with MBD2 inh. UHRF1 binding to methylated oligonucleotide, TR-FRET. AID 720530. hit rate 25% among 1,000. inhibition, % at 4.4 µM;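 further: UHRF1 SRA domain binding a labeled hemimethylated CpG hairpin DNA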
MBD2 confirm: MBD2-DBD methyl-DNA binding inhibition, TR-FRET confirmation. shares compounds with MBD2 inh. TR-FRET MBD2-DBD binding to methylated oligonucleotide. inhibition, % at 4.4 µM. hit rate 26% among 1,000; in the data active means inhibition above about 14%
Hits are given with their value; . = inactive; / = no result given. Hits are enriched below; roughly 2% of the tested compounds scored in any of these assays. Unless noted, no stated cut-off is given here; in the data, active means inhibition above about 21%; inactive means the rest.

SMILES	MBD2 inh	TCR-CD3 inh	UHRF1 binding	LEDGF integ inh	Rin1-Abl PPI inh	UHRF1 ctr MBD2	MBD2 confirm
COc1ccc(CN(C2CCCC2)S(=O)(=O)c2ccc(-n3cnnn3)cc2)cc1	.	.	.	.	.	/	/
Cc1cccc(N2C(=O)CC(Sc3nc(C)c4c(n3)CCCC4)C2=O)c1 (stereo not drawn)	14	.	.	.	.	.	.
CCN1CCN(C(=O)Nc2ccccc2OC)CC1	14	.	.	.	.	.	.
O=C(Nc1ccc2c(c1)CCCN2C(=O)c1cccs1)c1ccccc1	.	.	.	.	.	/	/
COc1ccc(NC(=O)/C(C#N)=C/c2ccc(-c3ccccc3C(=O)O)o2)cc1	.	.	.	.	.	/	/
CCN1CCN(CC(O)COCC2COc3ccccc3O2)CC1 (stereo not drawn)	15.8	.	.	.	.	.	.
COc1ccccc1C1NC(=O)NC(C)=C1C(=O)OC1CCC(C)CC1 (stereo not drawn)	.	.	.	.	.	/	/
CCOC(=O)c1[nH]c(=O)[nH]c1CSc1ccccn1	.	.	.	.	.	/	/
Cc1[nH][nH]c(=O)c1C(c1cc(Br)ccc1O)c1c(C)[nH][nH]c1=O	53	.	.	.	.	.	.
O=C(NC(c1cccnc1)c1ccc2c(c1)OCO2)C1CCN(CCOc2ccc(Cl)cc2Cl)CC1 (stereo not drawn)	.	.	.	.	.	/	/
CN(C)CCNc1ccc(CO)c2sc3ccc(O)cc3c(=O)c12	16	.	.	.	.	.	27
O=C(OCc1cc(=O)n2ccsc2n1)c1ccccc1NCCO	31	.	29	.	.	.	.
FC(F)(F)c1ccccc1Cc1c(-c2ccco2)nc2c3ccccc3ccn12	13	.	.	.	/	.	.
O=C(c1cccc(F)c1)N1CCN(S(=O)(=O)c2ccccc2)CC1	.	.	.	.	.	/	/
Nc1nnnn1CC(=O)N/N=C/c1cc([N+](=O)[O-])ccc1O	.	.	.	.	.	/	/
FC(F)(F)c1ccccc1Cc1c(-c2cccc(Cl)c2)nc2ccc(Br)cn12	.	.	.	.	.	/	/
COc1cccc(N2CCN(C(=O)c3ccc(OC)c(S(=O)(=O)NC4CC4)c3)CC2)c1	.	.	.	.	.	/	/
OCC[C@H]1C[C@H](O)[C@@H](O)[C@@]2(Cc3ccccc3CO2)O1	.	.	.	.	.	/	/
COc1ccc(Cl)cc1NC(=O)NNC(=O)c1ccccn1	.	.	.	.	.	/	/
O=C(O)Cc1ccc(-c2ccccc2-c2ccccc2)cc1	.	.	.	.	.	/	/
CCCCOCCCNS(=O)(=O)Cc1ccccc1	19.6	.	.	.	.	.	.
O=C(Nc1cnc2ccccc2c1)N1CCOCC1	15.9	.	.	.	.	.	.
CC(C)[C@H](NS(=O)(=O)c1ccc2c(c1)OCCO2)C(=O)OCC(=O)Nc1ccccc1	19	.	28	.	.	.	.
O=C(/C=C/c1cccc(Br)c1)N1CCN(c2ccccn2)CC1	14	.	35	.	.	.	.
COc1ccccc1S(=O)(=O)N(C)C[C@H]1Oc2cc(C#CCC3CCCC3)ccc2S(=O)(=O)N([C@H](C)CO)C[C@H]1C	13.5	.	22.2	.	.	.	.
SMILES	MBD2 inh	TCR-CD3 inh	UHRF1 binding	LEDGF integ inh	Rin1-Abl PPI inh	UHRF1 ctr MBD2	MBD2 confirm
N#Cc1c(-c2ccccc2Cl)c2c([nH]c1=O)-c1ccccc1OC2	21	.	.	.	.	.	.
Cc1ccccc1CC1(CO)CCCN(C(=O)CCN2CCCO2)C1 (stereo not drawn)	16.0	.	.	.	.	.	.
Cc1cc2[nH]c3c(c[n+](C)c4ccccc34)c2cc1C	83.0	.	50.6	.	.	60.1	88.3
O=C(COC(=O)c1ccccc1O)Nc1cccc2ccccc12	14.3	.	.	.	.	.	.
O=C(CO)N/N=C/c1cccc(Cl)c1Cl	.	.	.	.	.	/	/
Cc1ccccc1NC(=O)c1ccc2nccnc2c1	16	.	.	.	.	.	.
O=c1[nH]cnc2c1ncn2[C@H]1CC[C@@H](CO)O1	38	.	23	.	.	.	.
CCSc1nc(C)nc2sc(C)c(C)c12	29	.	.	.	.	.	.
COc1ccccc1S(=O)(=O)N(C)C[C@@H]1Oc2cc(C#CCC(C)C)ccc2S(=O)(=O)N([C@H](C)CO)C[C@@H]1C	.	.	.	.	.	/	/
O=C(NCCCN1CCCC1=O)Nc1ccc(Cl)cc1	13.9	.	.	.	.	.	.
C=C(C)C(=O)N1CC2(CC(c3cccc(NC(=O)/C=C\C=C/C)c3)=NO2)C[C@H]1C(N)=O (stereo partly drawn)	.	.	.	.	.	/	/
O=C(Nc1cccnc1)C1(c2ccccc2)CCCC1	15.8	.	23.4	.	.	.	.
COc1ccc(N(CC(=O)NC2CC2)S(=O)(=O)c2ccccc2)cc1	.	.	.	.	.	/	/
S=C(NCCCN1CCOCC1)Nc1ccc(Cl)cc1	.	.	.	.	.	/	/
O=C(Nc1ccc(F)c(Cl)c1)c1csc(COCCO)n1	.	.	.	.	.	/	/
c1ccc(CN2CCCC3(CCCN(Cc4nc(CC5CC5)no4)C3)C2)cc1 (stereo not drawn)	.	.	.	.	.	/	/
O=C(NC1CCC1)c1ccc(C#Cc2cccc(F)c2)nc1	17.4	/	.	.	/	.	.
CC(=O)Nc1nonc1NC(C)=O	.	.	.	.	.	/	/
Cc1ccccc1NC(=O)c1ccc(NC(=O)C2CCCO2)cc1 (stereo not drawn)	/	/	/	/	.	/	/
CCN(CC)CCNc1nc2cc(OC)c(OC)cc2c2nc(-c3ccccc3)nn12	31	.	38	.	.	34	25

Screening data as filed in PubChem BioAssay.
